In the supplement of paper PMC6522484:
± gives the standard deviation of the averaged measurements.

Assays:
DLD1 [1] = assay: cell viability (CellTiter-Glo) relative to plate median (fraction of plate median); higher = more viable cells; details: 5 µM; treatment time 24 h; reporter: 7TFP
Summary of the method: (§1)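 Library compounds, at a final 5 µM, stayed on reporter cells for 24 h. The cells were colorectal cancer lines stably transduced with lentiviral TCF/Wnt firefly luciferase reporters, seeded in 384-well plates 24 h before dosing. Firefly luciferase or CellTiterGlo luminescence from parallel plates was normalised to the plate median in webcellHTS2 (additive, no log transformation), and two independent replicates were averaged.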

HCT116 = assay: as above; details: 5 µM; treatment time 24 h; reporter: TCF4/Wnt
Summary of the method: as §1

SW480 [2] = assay: as above; details: 5 µM; treatment time 24 h; reporter: 7TFP
Summary of the method: as §1

DLD1 [3] = assay: TCF/Wnt firefly luciferase reporter signal relative to plate median (fraction of plate median); higher = higher Wnt reporter signal; details: 5 µM; treatment time 24 h; reporter: 7TFP
Summary of the method: as §1

SW480 [4] = assay: as above; details: 5 µM; treatment time 24 h; reporter: 7TFP
Summary of the method: as §1

| Compound | cell viability (DLD1 [1]) | cell viability (HCT116) | cell viability (SW480 [2]) | TCF/Wnt firefly luciferase reporter signal (DLD1 [3]) | TCF/Wnt firefly luciferase reporter signal (SW480 [4]) |
| --- | --- | --- | --- | --- | --- |
| C[C@]12CCC(=O)C=C1CC[C@@H]1[C@@H]2[C@@H](O)C[C@@]2(C)[C@H]1CC[C@]2(O)C(=O)COP(=O)(O)O | 0.949 ± 0.0099 | 0.974 ± 0.065 | 0.969 ± 0.03 | 1.01 ± 0.025 | 1.07 ± 0.014 |
| CC(C)=CCc1c(O)cc2oc(C)cc(=O)c2c1O | 1 ± 0.036 | 0.981 ± 0.055 | 1 ± 0.024 | 0.869 ± 0.15 | 0.943 ± 0.095 |
| Oc1cccc(O)c1 | 1.02 ± 0.072 | 0.985 ± 0.013 | 1.01 ± 0.02 | 0.873 ± 0.074 | 1.02 ± 0.055 |
| COc1ccccc1N1CCN(CCCNc2cc(=O)n(C)c(=O)n2C)CC1 | 0.938 ± 0.037 | 0.885 ± 0.018 | 0.93 ± 0.025 | 1.03 ± 0.05 | 0.953 ± 0.081 |
| Cn1c(=O)c2nc(C3CCCC3)[nH]c2n(C)c1=O | 1.07 ± 0.064 | 1.05 ± 0.1 | 1.02 ± 0.047 | 1.01 ± 0.17 | 0.968 ± 0.039 |
| CC1(C)CC2C1CC[C@]1(C)CCC3C(C(=O)O)CC(=O)O[C@@]32C1 (stereo not given in full) [3-HYDROXY-4-(SUCCIN-2-YL)-CARYOLANE delta-LACTONE] | 1.01 ± 0.088 | 0.9705 ± 0.00071 | 0.962 ± 0.035 | 1.07 ± 0.085 | 0.986 ± 0.021 |
| CC(C)c1nc(N(C)S(C)(=O)=O)nc(-c2ccc(F)cc2)c1/C=C/[C@@H](O)C[C@@H](O)CC(=O)O | 0.93 ± 0.11 | 0.9675 ± 0.00071 | 1.02 ± 0.014 | 0.984 ± 0.08 | 0.913 ± 0.15 |
| CC(C)(C)NCC(O)COc1cccc2c1CC(O)C(O)C2 (stereo not given) | 1.05 ± 0.11 | 0.929 ± 0.015 | 1.04 ± 0.028 | 1.02 ± 0.15 | 0.996 ± 0.063 |
| CC(=O)O[C@H]1CC[C@]2(C)[C@H]3CC[C@]4(C)C(=CC[C@@]5(C(=O)O)CCC(C)(C)C[C@H]54)[C@]3(C)CC[C@H]2C1(C)C [3-Acetylaleuritolic acid] | 1.01 ± 0.11 | 1.04 ± 0.11 | 1.01 ± 0.044 | 0.879 ± 0.0085 | 1.02 ± 0.06 |
| COC(=O)[C@H]1[C@H]2C[C@H]3c4[nH]c5ccccc5c4CCN3C[C@@H]2CC[C@@H]1O | 0.988 ± 0.06 | 0.984 ± 0.066 | 1.06 ± 0.014 | 1.01 ± 0.039 | 1.06 ± 0.028 |
| O=C(Nc1ccc(C(=O)O)c(O)c1)c1ccccc1 | 1.065 ± 0.0071 | 0.924 ± 0.011 | 1.01 ± 0.032 | 0.83 ± 0.016 | 1.07 ± 0.05 |
| CCCCOc1ccc(C(=O)CCN2CCCCC2)cc1 | 0.832 ± 0.12 | 0.87 ± 0.033 | 0.931 ± 0.045 | 1.09 ± 0.23 | 1.17 ± 0.092 |
| CCCSc1ccc2[nH]c(NC(=O)OC)nc2c1 | 0.966 ± 0.039 | 0.893 ± 0.17 | 0.986 ± 0.016 | 1.1 ± 0.028 | 1.04 ± 0.1 |
| CCOC(=O)c1ccc(O)cc1 | 0.925 ± 0.019 | 0.89 ± 0.056 | 1.004 ± 0.0078 | 1.01 | 0.998 ± 0.059 |
| COc1cc(C)c2c(=O)cc(-c3ccccc3)oc2c1 | 0.991 ± 0.027 | 0.884 ± 0.083 | 1 ± 0.041 | 1.18 ± 0.092 | 1.14 ± 0.014 |
| CC(=O)O[C@H]1C[C@@]2(C)[C@@H](C[C@@H](O)[C@H]3[C@@]4(C)CC[C@@H](O)[C@@H](C)[C@@H]4CC[C@@]32C)/C1=C(\CCC=C(C)C)C(=O)O | 1.04 ± 0.05 | 1 ± 0.054 | 1.04 ± 0.028 | 1.12 ± 0.05 | 1.06 ± 0.064 |
| CC(C)CCC[C@@H](C)[C@H]1CC[C@H]2[C@@H]3C[C@@H](O)[C@@]4(O)C[C@@H](O)CC[C@]4(C)[C@H]3CC[C@]12C [CHOLESTAN-3beta,5alpha,6beta-TRIOL] | 0.991 ± 0.041 | 0.924 ± 0.083 | 0.967 ± 0.016 | 0.9 ± 0.086 | 0.891 ± 0.076 |
| O=C1C=C(O)C(=O)c2ccccc21 | 1.025 ± 0.0071 | 1.06 ± 0.035 | 1.02 ± 0.047 | 0.947 ± 0.09 | 0.985 ± 0.11 |
| NS(=O)(=O)c1cc2c(cc1Cl)NC(C1CC3C=CC1C3)NS2(=O)=O (stereo not given) | 0.973 ± 0.052 | 0.962 ± 0.0071 | 0.983 ± 0.0042 | 1.1 ± 0.035 | 0.879 ± 0.04 |
| CC(=O)OCC(=O)[C@@]1(O)[C@@H](C)C[C@H]2[C@@H]3CCC4=CC(=O)C=C[C@]4(C)[C@@]3(F)[C@@H](O)C[C@@]21C | 1.04 ± 0.014 | 1.17 ± 0.11 | 1 ± 0.026 | 0.989 ± 0.011 | 0.876 ± 0.14 |
| COC(=O)[C@H](Cc1ccccc1)NC(=O)[C@@H](N)CC(=O)O | 0.952 ± 0.082 | 1.08 ± 0.11 | 1.06 ± 0.014 | 1.045 ± 0.0071 | 0.985 ± 0.14 |
| OCCc1ccccc1 | 0.986 | 0.995 ± 0.05 | 0.959 ± 0.03 | 1.16 ± 0.085 | 1.12 ± 0.092 |
| NCCCCNCCCN | 0.936 ± 0.011 | 1.03 | 0.958 ± 0.05 | 1.12 ± 0.16 | 1.12 ± 0.13 |
| CC(COc1ccccc1)N(CCCl)Cc1ccccc1 (stereo not given) | 1 ± 0.057 | 1.05 ± 0.028 | 0.978 ± 0.025 | 1.05 ± 0.21 | 1.03 ± 0.014 |
| OCc1ccccc1O[C@@H]1O[C@H](CO)[C@@H](O)[C@H](O)[C@H]1O | 0.971 ± 0.098 | 0.971 ± 0.056 | 0.969 ± 0.0042 | 0.862 ± 0.099 | 0.967 ± 0.042 |
| CCCCCC[C@H]1CC[C@@](O)([C@@](C)(O)C(=O)N[C@@H]2C(=O)N3NCCC[C@@H]3C(=O)N(O)[C@@H](COC)C(=O)NCC(=O)N3NCCC[C@H]3C(=O)N(O)[C@H](C)C(=O)O[C@H]2C)OC1C (stereo not given in full) [Diperamycin] | 1.15 ± 0.099 | 1.23 ± 0.035 | 1.11 ± 0.099 | 1.06 ± 0.11 | 0.926 ± 0.0014 |
| CCn1cc(C(=O)O)c(=O)c2cc(F)c(N3CCN(C)CC3)cc21 | 1 ± 0.04 | 1.015 ± 0.0071 | 0.982 ± 0.018 | 1.19 ± 0.035 | 1.05 ± 0.078 |
| C[C@@H]1[C@H]2[C@H](O[C@@H]3O[C@H](CO)[C@@H](O)[C@H](O)[C@H]3O)OC=C(C(=O)O)[C@H]2C[C@@H]1O | 1.05 ± 0.035 | 1.02 ± 0.1 | 1.03 ± 0.014 | 1.07 ± 0.1 | 1.05 ± 0.078 |
| NS(=O)(=O)c1cc2c(cc1Cl)NC(C(Cl)Cl)NS2(=O)=O (stereo not given) | 0.977 ± 0.047 | 1.06 ± 0.078 | 0.973 ± 0.0028 | 1.11 ± 0.29 | 0.991 ± 0.013 |
| C=CCc1ccc(OC(=O)c2ccccc2)c(OC)c1 | 1.02 ± 0.14 | 1.07 ± 0.05 | 1.02 ± 0.063 | 1.22 ± 0.014 | 1 ± 0.14 |
